# Screening results deposited in PubChem by National Center for Advancing Translational Sciences (NCATS).
# Gal4-VP16 FLuc – inhibits Gal4-VP16 luciferase reporter, ROR gamma counter-screen; hit rate 3.5% among 310,000; Drosophila S2 Gal4-VP16 UAS-luciferase, luminescence, 20 h; Potency, µM (top dose mostly 53.6 µM), for inactives: at the top dose activity, negative = inhibition, hits mostly inhibitors; AID 2546;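 further: Gal4-VP16 expression switched on by copper sulfate through the metallothionein promoter; nearly all actives have a fitted effect of over 50% in size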
# RORgamma inh – blocks mouse ROR gamma transcriptional activity; P51450; Drosophila S2 Gal4-RORgamma UAS-luciferase reporter, 20 h; Potency, µM (highest dose often 53.6 µM), without a hit: at the top dose activity change, negative = inhibition, most hits filed as inhibitors; hit rate 5.4% among 310,000; AID 2551; further: nearly all actives have a fitted effect of over 60% in size
#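 Stably transfected Drosophila Schneider cells are the test system, with ROR gamma fused to Gal4 and luciferase under UAS control; luminescence is read after 20 hr of 700 uM copper sulfate induction at ambient temperature.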
# 12-LOX inh – inhibitors of human 12S-lipoxygenase ALOX12. P18054. purified 12hLO, xylenol orange hydroperoxide absorbance. Potency, µM (doses to about 108 µM), without a hit: at the top dose activity change, negative = inhibition, actives largely listed as inhibitors. hit rate 1.1% among 580,000
# Target sequence (P18054 whole entry, looked up): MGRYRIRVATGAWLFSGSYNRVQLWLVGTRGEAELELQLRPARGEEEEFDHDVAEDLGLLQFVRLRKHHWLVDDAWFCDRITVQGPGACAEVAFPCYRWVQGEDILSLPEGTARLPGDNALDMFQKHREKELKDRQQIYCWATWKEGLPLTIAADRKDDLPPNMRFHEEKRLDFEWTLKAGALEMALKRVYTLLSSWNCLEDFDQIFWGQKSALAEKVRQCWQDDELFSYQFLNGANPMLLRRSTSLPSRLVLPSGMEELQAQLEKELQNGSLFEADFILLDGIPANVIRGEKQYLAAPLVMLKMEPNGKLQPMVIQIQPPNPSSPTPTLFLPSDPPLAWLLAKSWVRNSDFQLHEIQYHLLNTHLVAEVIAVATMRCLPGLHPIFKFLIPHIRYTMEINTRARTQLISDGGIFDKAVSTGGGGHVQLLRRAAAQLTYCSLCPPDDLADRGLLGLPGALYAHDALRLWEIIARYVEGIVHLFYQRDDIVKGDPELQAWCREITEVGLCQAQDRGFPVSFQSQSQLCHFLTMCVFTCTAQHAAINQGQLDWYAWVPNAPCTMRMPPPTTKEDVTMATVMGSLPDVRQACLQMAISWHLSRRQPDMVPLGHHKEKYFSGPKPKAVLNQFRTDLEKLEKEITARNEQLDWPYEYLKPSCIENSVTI
#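 Purified human 12hLO (150 nM final) in 25 mM Hepes, 0.01% Triton X-100, pH 7.0 was preincubated 15 min at room temperature with compound. Then 40 uM arachidonic acid was added, 30 min. Hydroperoxide was read by Fe-XO absorbance ratio 573/405 nm.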
# ELG1 DNA repair – blocks ELG1-dependent DNA repair in HEK293T cells | HEK293T ELG1-luciferase reporter, luminescence, 16 h; DNA damage induced by 5-fluorouridine | Potency, µM (doses to about 46.1 µM), inactives show at the top dose activity change, negative = inhibition, most hits filed as inhibitors | hit rate 2.3% among 330,000; further: nearly all actives have a fitted effect of over 55% in size
#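 Step one: seed 2,000 cells per well. Step two: pin-transfer compound or DMSO alongside 5-fluorouridine. Step three: incubate 16 hr, 37 °C, 5% CO2. Step four: add ONE-Glo, wait 30 min, read luminescence.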
# TDP1 cell noCPT – qHTS for Inhibitors of human tyrosyl-DNA phosphodiesterase 1 (TDP1): qHTS in cells in absence of CPT; hit rate 15% among 420,000; DT40 Tdp1-/- hTDP1 cells, no CPT, ATP luminescence, 48 h; Potency, µM (doses to about 46.2 µM), for inactives: at the top dose activity change, negative = growth inhibition, most hits filed as inhibitors; AID 686978, 2013; further: nearly all actives have a fitted effect of over 55% in size
#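 Chicken DT40 Tdp1-/- cells complemented with human TDP1, screened without camptothecin (DMSO vehicle only), 400 cells/well. Compounds pin-transferred, cells incubated at 37 °C for at least 48 hr. Growth read as ATP-dependent luminescence (CellTiter-Glo, 30 min at RT).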
# DT40 TDP1 CPT – growth inhibition of DT40 Tdp1-/-;hTDP1 cells with camptothecin (screen for TDP1 inhibitors) | chicken DT40 Tdp1-/-;hTDP1 cells + 20 nM CPT, ATP luminescence, 48 h | Potency, µM (top dose mostly 46.2 µM), for inactives: at the highest dose activity change, negative = growth inhibition, usual class: inhibitors | hit rate 12% among 420,000 | AID 686979; further: nearly all actives have a fitted effect of over 55% in size
#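 Cell growth measured by CellTiter-Glo luminescence after a minimum 48 h, 37 C compound exposure with 20 nM CPT in Tdp1-knockout DT40 cells stably expressing hTDP1, seeded 400/well; qHTS titration format.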
# Starred values were filed as active, the others as inactive; ? = inconclusive; / = not tested or not shown; [ ] = remark or other dose. Rows were chosen to be rich in hits. Some 15% of all compounds tested hit in one or more screens of this group. The call rests on the fitted dose curve; in most records, active means well fitted curve in the direction sought with a large enough effect; inconclusive means small, poorly fitted or top-dose-only effect, or another doubt; inactive means no such curve, though single readings can be large; an effect the other way counts as inactive or inconclusive. On the % scale 0 is the no-effect control and ±100 the full control effect; potency means the concentration at half of the fitted maximal effect.
SMILES,Gal4-VP16 FLuc,RORgamma inh,12-LOX inh,ELG1 DNA repair,TDP1 cell noCPT,DT40 TDP1 CPT
Cc1cc(CNC(=O)[C@@H]2CCC[C@@H](NCC3CC3)CN(C)C(=O)C2)no1,/,/,15.8%[176 µM],/,/,/
CCN(C(=O)COC(=O)c1cccnc1)c1cccc2ccccc12,/,/,-10.6%,-0.6%,?,?
COc1ccc(C2CN=NC23CCc2ccccc2C3=O)cc1 (centres undefined),4.1%,27.8%,-24.4%,?,23.1µM*,?
Cc1cc(C)cc(NC(=O)C2CCCN2S(=O)(=O)c2cccc3nsnc23)c1 (centres undefined),/,/,-40.9%,/,?,?
Cc1ccc(-c2nn3c(N(C)C)cc(C)nc3c2C)cc1,/,/,3.0%,/,/,/
Cc1ccc(CN(C)C(=O)c2cc(S(=O)(=O)Nc3ccc(C)cc3)ccc2C)cc1,/,/,0.7%,/,/,/
NC(CO)c1ccc(Oc2ccccc2)cc1 (centres undefined),/,/,-56.5%,/,/,/
O=C(NCCc1ccccc1)Nc1cccc(Cl)c1,7.1%,44.8%,32.9%,?,?,16.4µM*
COC(=O)c1ccc(OC)c(CN2C(=O)N(c3ccc(C(C)=O)cc3)S(=O)(=O)c3ccccc32)c1,/,/,-14.9%,/,16.4µM*,14.6µM*
Cc1ccc(-c2c(C#N)c(N)nc3c2CCCC3)cc1,/,/,-18.4%,/,/,/
COc1ccc(-c2cc(CNc3nc(NCc4ccccc4OC)nc4ccsc34)on2)cc1,/,/,-11.3%,/,25.9µM*,16.4µM*
COc1ccc(NCC(=O)N/N=C/c2ccc3c(c2)OCCO3)cc1,-6.4%,0.126µM*,?,-1.0%,-18.7%,?
CCOc1cc2c(cc1NC(=O)CCC(=O)c1ccc(C)cc1)OC(C)C2 (centres undefined),/,/,4.47µM*,/,/,/
Cc1cccc(N2CCN(S(=O)(=O)c3ccc(F)c(C(=O)Nc4cccc(Cl)c4C)c3)CC2C)c1 (centres undefined),/,/,-1.8%,/,?,?
C[C@@H](NC(=O)Cc1ccccc1)c1onc(-c2ccc(Cl)cc2)c1C(=O)O,/,/,18.1%[176 µM],/,/,/
O=C(COc1ccccc1[N+](=O)[O-])Nc1cccc(-c2nc3ccccc3s2)c1,/,/,-8.6%,/,?,?
O=C1CCCC2=C1C(c1ccccc1Cl)CC(=O)N2c1ccc(F)cc1F (centres undefined),/,/,3.8%,/,/,/
Cc1cc(NCCCn2ccnc2)n2ncc(-c3ccccc3)c2n1,7.94µM*,4.47µM*,/,?,0.4%,?
Cc1ccccc1P(=O)(c1ccccc1)c1ccccc1C,/,/,1.7%,/,18.4µM*,?
COc1ccc2cc(CO)n(C)c2c1,/,/,?,2.2%,?,8.2µM*
O=C(N(Cc1cccc2[nH]ccc12)C1CC1)C12CC3CC(CC(C3)C1)C2,/,/,-2.4%,/,/,/
COc1ccc(CNC(=O)C(N)c2c(C)n[nH]c2C)c(F)c1F (centres undefined),/,/,-11.7%,/,/,/
S=C(Nc1ccc2nsnc2c1)N1CCCC1,11.2µM*,7.94µM*,?,?,1.0%,1.1%
CCOc1ccc2nc(N3CCCC(C(=O)NCC4CCCO4)C3)sc2c1 (centres undefined),-10.4%,-12.4%,-1.2%,?,-16.0%,-27.4%
O=C(CN1CCOCC1)NNc1nc(-c2ccccc2)c2cc(Br)ccc2n1,-11.7%[10 µM],8.91µM*,44.1%,-15.3%,?,?
SMILES,Gal4-VP16 FLuc,RORgamma inh,12-LOX inh,ELG1 DNA repair,TDP1 cell noCPT,DT40 TDP1 CPT
O=C1c2ccccc2CCC12N=NCC2c1ccc(Cl)cc1 (centres undefined),2.7%,23.9%,?,-5.5%,?,-0.5%
COc1ccccc1NC(=O)CCc1c(C)nc2c(-c3ccc(F)cc3)c(C)nn2c1C,-1.2%,32.8%,-8.6%,?,?,14.6µM*
CCC(CO)Oc1cc(NCc2ccc(C(C)(C)C)cc2)c2ncn(C(C)C)c2c1 (centres undefined),/,/,-9.4%,?,14.6µM*,13µM*
CO[C@H]1C(=O)N(C2CCN(S(=O)(=O)c3cccc(F)c3)CC2)[C@H]1c1ccncc1,/,/,17.7%,/,/,/
COc1ccc(Cl)cc1NC(=O)Cn1cc(C(=O)c2ccc(C)cc2)c(=O)c2ccc(C)nc21,/,/,-28.6%,/,23.1µM*,?
CCN(CC)CCOC(=O)c1ccc(NC(=O)Cn2ncc3c([nH]c4ccc(C)cc43)c2=O)cc1,/,/,?,/,3.26µM*,4.11µM*
COc1ccc(OC)c(NC(=O)CSc2nc(-c3ccccc3)nc3c2COC(C)(C)C3)c1,/,/,4.3%,/,/,/
O=C(CCc1nc(C2CCCN2C(=O)C2CC2)no1)NCCC1=CCCCC1 (centres undefined),/,/,47.3%,/,/,/
COc1ccccc1Nc1nc(-c2sc(NC(=O)c3ccc([N+](=O)[O-])cc3)nc2C)cs1,-29.6%,3.98µM*,/,?,/,/
O=C(NCc1ccccc1F)c1cccc(NC(=O)N2CCSc3ncccc32)c1,/,/,?,/,?,23.1µM*
O=C(COC(=O)c1cc([N+](=O)[O-])ccc1Cl)c1cc2ccccc2o1,/,/,39.8µM*,/,/,/
CN1CCC2(CC1)Nc1nc(SCc3ccc(Cl)cc3)nn1C1=C2CN(C)CC1,-5.2%,-43.2%,11.0%,5.7%,23.1µM*,?
O=C(O)C1CNCCN(CCOCc2ccccc2)C1 (centres undefined),/,/,48.6%,/,/,/
O=C(COc1ccc(Cl)cc1Cl)NCC1(N2CCOCC2)CCCCC1,/,/,-6.5%,?,20.6µM*,18.4µM*
COc1cc(CNC(=O)C2CC2)ccc1OCc1ccccc1,-5.7%,31.6µM*,1.1%,?,?,?
O=C(NCC(F)F)c1cc(Br)cn2ccnc12,/,/,-2.0%[176 µM],/,/,/
Cc1cc(C)c2nc(N(Cc3cccnc3)C(=O)CCOc3ccccc3)sc2c1,/,/,-11.6%,/,?,-17.6%
COc1cc(C(=O)Nc2cccc(-c3nc4ccc(C)cc4o3)c2)cc(OC)c1OC,/,/,-11.4%,/,/,/
